Measurements from ChEMBL document CHEMBL2218924, “A broad activity screen in support of a chemogenomic map for kinase signalling research and drug discovery” (Biochem J, 2013).

Columns and labels:
[1] = target: Death-associated protein kinase 1 (Homo sapiens) (UniProt P53355); details: at 10 µM
[2] = target: Death-associated protein kinase 2 (Homo sapiens) (UniProt Q9UIK4); details: at 1 µM
[3] = target: Death-associated protein kinase 2 (Homo sapiens) (UniProt Q9UIK4); details: at 10 µM
[4] = target: T1, Serine/threonine-protein kinase DCLK2 (Homo sapiens) (UniProt Q8N568); details: at 1 µM
T1 sequence (whole entry): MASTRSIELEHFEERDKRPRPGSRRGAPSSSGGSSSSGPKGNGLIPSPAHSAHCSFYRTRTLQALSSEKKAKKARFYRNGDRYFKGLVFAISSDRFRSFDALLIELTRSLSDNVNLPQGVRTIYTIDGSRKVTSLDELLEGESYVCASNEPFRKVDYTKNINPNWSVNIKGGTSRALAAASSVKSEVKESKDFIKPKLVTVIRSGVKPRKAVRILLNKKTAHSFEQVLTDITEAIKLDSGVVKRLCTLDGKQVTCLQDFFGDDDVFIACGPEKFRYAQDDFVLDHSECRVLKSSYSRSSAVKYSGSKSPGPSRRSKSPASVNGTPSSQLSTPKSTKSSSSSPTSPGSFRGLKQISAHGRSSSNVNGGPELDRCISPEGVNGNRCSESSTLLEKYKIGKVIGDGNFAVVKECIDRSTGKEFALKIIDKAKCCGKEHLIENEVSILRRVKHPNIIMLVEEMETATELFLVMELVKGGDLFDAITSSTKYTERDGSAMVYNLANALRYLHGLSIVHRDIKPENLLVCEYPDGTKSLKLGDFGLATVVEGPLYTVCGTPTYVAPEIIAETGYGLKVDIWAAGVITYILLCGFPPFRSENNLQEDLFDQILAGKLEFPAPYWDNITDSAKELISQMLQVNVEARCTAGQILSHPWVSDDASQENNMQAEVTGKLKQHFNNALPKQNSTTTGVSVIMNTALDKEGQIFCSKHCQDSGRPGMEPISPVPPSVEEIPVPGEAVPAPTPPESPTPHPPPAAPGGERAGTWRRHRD

[5] = target: T1, Serine/threonine-protein kinase DCLK2 (Homo sapiens); details: at 10 µM
[6] = target: T2, Discoidin domain-containing receptor 2 (Homo sapiens) (UniProt Q16832); details: at 1 µM
T2 sequence (whole entry): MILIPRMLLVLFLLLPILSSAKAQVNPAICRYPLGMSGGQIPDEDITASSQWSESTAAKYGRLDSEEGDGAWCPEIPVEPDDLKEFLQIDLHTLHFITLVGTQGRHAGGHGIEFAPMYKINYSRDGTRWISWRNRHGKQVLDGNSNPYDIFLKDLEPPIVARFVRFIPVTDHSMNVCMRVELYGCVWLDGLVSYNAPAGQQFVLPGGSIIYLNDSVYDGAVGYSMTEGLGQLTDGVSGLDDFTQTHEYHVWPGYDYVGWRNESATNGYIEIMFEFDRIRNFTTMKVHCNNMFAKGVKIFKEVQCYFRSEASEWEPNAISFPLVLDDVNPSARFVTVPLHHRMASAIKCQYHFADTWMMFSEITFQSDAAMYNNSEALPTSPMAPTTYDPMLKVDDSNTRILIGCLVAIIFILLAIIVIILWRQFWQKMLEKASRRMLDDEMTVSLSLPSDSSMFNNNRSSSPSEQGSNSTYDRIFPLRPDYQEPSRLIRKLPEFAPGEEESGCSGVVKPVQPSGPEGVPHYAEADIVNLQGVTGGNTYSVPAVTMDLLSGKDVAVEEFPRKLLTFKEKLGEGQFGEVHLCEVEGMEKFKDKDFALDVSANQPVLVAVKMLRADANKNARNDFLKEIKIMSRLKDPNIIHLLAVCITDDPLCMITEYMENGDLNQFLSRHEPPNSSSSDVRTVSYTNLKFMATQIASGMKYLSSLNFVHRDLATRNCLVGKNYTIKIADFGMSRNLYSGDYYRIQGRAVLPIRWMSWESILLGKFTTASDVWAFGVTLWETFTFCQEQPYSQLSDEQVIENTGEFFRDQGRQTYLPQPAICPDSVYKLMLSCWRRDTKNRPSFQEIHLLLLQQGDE

[7] = target: T2, Discoidin domain-containing receptor 2 (Homo sapiens); details: at 10 µM
[8] = target: T3, Myotonin-protein kinase (Homo sapiens) (UniProt Q09013); details: at 1 µM
T3 sequence (whole entry): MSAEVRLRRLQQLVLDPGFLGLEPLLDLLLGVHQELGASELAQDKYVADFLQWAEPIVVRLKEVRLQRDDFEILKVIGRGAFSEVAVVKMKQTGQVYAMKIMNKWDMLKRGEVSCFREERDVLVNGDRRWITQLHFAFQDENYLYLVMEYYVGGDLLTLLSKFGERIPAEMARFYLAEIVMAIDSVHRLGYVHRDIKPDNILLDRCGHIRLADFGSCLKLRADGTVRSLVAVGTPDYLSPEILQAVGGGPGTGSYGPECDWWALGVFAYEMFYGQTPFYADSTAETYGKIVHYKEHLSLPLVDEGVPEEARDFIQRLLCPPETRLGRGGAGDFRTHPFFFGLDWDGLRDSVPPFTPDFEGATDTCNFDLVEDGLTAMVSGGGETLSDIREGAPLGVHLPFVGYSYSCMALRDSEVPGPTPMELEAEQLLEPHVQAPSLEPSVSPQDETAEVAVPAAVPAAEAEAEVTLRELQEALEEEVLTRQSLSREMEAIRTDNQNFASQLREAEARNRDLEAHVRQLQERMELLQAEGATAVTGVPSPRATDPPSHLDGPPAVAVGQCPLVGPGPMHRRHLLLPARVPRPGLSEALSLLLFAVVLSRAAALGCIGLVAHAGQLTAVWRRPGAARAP

[9] = target: T3, Myotonin-protein kinase (Homo sapiens); details: at 10 µM
[10] = target: T4, Serine/threonine-protein kinase 17A (Homo sapiens) (UniProt Q9UEE5); details: at 1 µM
T4 sequence (whole entry): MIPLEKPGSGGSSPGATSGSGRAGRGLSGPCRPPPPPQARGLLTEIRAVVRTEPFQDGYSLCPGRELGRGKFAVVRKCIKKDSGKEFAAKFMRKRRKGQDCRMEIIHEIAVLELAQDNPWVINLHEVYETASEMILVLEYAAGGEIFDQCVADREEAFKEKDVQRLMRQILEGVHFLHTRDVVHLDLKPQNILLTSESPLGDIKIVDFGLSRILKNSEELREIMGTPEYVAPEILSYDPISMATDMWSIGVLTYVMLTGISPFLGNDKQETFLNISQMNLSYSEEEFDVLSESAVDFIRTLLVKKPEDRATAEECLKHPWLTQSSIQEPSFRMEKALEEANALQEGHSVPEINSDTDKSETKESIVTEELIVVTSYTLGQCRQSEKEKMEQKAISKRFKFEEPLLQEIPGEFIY

[11] = target: T4, Serine/threonine-protein kinase 17A (Homo sapiens); details: at 10 µM
[12] = target: T5, Dual specificity tyrosine-phosphorylation-regulated kinase 2 (Homo sapiens) (UniProt Q92630); details: at 1 µM
T5 sequence (whole entry): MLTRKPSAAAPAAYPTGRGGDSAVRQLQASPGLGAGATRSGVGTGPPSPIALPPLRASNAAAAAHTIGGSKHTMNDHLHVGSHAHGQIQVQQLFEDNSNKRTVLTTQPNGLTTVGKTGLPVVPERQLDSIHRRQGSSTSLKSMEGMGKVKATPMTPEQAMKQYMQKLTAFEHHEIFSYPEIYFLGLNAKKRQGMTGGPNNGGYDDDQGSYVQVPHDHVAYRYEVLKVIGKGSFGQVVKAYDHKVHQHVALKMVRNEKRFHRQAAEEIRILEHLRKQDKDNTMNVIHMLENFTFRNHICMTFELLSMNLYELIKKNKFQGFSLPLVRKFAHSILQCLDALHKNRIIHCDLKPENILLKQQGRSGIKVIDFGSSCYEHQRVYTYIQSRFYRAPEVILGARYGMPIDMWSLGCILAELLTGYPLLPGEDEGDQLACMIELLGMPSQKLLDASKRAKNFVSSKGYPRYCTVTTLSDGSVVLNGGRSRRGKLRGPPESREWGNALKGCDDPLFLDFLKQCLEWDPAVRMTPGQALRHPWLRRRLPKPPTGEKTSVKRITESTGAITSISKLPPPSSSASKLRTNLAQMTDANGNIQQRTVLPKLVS

[13] = target: T5, Dual specificity tyrosine-phosphorylation-regulated kinase 2 (Homo sapiens); details: at 10 µM
[14] = target: T6, Ephrin type-A receptor 1 (Homo sapiens) (UniProt P21709); details: at 1 µM
T6 sequence (whole entry): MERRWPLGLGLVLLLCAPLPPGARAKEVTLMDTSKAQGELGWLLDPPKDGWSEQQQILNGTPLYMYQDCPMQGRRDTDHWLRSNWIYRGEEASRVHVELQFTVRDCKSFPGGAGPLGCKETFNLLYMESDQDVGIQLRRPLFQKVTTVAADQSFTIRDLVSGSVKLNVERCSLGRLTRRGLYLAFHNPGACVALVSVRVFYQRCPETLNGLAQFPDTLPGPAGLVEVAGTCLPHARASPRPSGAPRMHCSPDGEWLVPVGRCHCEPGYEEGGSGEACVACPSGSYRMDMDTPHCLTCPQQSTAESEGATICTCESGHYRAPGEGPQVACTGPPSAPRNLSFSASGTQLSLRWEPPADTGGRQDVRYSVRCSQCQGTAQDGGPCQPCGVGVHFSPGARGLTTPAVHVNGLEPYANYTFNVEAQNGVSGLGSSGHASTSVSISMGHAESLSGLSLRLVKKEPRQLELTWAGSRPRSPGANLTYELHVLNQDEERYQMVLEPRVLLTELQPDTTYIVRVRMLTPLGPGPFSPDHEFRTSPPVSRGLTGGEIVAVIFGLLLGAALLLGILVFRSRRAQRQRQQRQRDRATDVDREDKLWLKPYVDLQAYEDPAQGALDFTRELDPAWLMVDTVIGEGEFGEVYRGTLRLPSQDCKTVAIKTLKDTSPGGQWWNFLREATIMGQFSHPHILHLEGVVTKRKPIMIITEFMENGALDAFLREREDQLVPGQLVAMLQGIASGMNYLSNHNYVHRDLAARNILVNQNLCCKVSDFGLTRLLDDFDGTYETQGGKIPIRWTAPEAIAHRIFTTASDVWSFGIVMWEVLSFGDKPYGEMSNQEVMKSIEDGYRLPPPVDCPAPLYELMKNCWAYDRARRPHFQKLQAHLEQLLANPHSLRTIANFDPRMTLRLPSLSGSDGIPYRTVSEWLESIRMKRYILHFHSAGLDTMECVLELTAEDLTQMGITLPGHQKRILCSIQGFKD

[15] = target: T6, Ephrin type-A receptor 1 (Homo sapiens); details: at 10 µM
[16] = target: Ephrin type-A receptor 2 (Homo sapiens) (UniProt P29317); details: at 1 µM
[17] = target: Ephrin type-A receptor 2 (Homo sapiens) (UniProt P29317); details: at 10 µM
[18] = target: T7, Ephrin type-A receptor 3 (Homo sapiens) (UniProt P29320); details: at 1 µM
T7 sequence (whole entry): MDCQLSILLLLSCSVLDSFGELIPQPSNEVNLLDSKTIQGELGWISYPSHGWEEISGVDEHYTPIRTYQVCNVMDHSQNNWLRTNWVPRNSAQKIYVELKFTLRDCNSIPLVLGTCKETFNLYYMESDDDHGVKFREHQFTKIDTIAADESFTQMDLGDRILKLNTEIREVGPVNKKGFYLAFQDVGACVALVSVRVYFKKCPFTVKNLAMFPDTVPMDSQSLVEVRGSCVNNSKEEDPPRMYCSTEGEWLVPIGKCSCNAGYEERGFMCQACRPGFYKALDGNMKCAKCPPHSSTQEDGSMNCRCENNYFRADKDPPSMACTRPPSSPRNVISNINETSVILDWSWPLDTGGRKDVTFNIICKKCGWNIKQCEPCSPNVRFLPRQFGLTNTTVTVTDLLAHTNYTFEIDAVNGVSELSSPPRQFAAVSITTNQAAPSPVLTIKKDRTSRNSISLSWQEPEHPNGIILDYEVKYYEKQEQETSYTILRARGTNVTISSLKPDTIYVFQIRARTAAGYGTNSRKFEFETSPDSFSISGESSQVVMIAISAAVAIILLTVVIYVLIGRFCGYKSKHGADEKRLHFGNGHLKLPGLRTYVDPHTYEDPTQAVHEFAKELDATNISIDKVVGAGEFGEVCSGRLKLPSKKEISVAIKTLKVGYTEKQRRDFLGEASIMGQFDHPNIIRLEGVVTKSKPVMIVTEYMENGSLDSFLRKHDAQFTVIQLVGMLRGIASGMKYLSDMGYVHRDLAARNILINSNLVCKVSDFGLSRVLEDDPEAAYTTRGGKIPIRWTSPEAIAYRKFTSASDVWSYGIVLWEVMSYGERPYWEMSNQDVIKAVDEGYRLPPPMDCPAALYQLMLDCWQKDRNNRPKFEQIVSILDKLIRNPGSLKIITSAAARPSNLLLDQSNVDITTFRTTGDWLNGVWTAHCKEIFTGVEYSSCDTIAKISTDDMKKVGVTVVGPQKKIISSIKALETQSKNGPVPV

[19] = target: Epidermal growth factor receptor (Homo sapiens) (UniProt P00533); details: at 1 µM
[20] = target: Epidermal growth factor receptor (Homo sapiens) (UniProt P00533); details: at 10 µM

Sequence of Death-associated protein kinase 2 (Homo sapiens) (Q9UIK4 whole entry, looked up): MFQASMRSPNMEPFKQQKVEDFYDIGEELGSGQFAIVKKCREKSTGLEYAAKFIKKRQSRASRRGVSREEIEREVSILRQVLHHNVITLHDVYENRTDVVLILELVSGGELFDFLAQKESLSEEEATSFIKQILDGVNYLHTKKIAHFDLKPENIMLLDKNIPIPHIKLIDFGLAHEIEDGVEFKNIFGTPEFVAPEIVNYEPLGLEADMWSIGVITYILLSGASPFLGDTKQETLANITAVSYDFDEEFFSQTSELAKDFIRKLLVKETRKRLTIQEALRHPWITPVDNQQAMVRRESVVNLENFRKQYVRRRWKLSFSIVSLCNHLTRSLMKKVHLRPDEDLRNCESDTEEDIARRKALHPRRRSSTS
Sequence of Ephrin type-A receptor 2 (Homo sapiens) (P29317 whole entry): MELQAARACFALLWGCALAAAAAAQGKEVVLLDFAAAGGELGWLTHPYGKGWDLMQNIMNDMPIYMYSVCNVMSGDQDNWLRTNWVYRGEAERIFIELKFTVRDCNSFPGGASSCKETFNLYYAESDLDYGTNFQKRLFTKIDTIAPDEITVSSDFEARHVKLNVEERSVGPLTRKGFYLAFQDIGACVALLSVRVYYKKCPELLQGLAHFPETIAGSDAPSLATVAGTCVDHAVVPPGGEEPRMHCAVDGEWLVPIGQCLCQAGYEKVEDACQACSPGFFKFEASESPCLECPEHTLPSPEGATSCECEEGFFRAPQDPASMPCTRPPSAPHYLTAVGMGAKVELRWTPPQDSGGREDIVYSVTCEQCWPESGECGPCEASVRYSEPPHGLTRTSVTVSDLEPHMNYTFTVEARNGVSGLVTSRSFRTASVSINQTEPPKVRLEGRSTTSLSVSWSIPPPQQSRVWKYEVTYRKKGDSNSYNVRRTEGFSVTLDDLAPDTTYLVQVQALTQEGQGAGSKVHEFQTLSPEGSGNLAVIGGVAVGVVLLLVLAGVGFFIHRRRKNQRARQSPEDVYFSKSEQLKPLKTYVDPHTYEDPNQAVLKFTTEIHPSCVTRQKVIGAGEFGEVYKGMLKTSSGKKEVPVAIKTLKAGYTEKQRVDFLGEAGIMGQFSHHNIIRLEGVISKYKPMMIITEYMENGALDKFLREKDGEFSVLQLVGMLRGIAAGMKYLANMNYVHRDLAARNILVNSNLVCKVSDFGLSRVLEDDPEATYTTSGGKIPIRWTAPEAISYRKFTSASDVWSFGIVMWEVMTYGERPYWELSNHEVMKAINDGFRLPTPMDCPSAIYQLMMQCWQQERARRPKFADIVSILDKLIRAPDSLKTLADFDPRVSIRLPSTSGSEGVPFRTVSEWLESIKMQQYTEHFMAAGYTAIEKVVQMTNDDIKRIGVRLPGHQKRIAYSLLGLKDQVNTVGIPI
Sequence of Death-associated protein kinase 1 (Homo sapiens) (P53355 whole entry, looked up): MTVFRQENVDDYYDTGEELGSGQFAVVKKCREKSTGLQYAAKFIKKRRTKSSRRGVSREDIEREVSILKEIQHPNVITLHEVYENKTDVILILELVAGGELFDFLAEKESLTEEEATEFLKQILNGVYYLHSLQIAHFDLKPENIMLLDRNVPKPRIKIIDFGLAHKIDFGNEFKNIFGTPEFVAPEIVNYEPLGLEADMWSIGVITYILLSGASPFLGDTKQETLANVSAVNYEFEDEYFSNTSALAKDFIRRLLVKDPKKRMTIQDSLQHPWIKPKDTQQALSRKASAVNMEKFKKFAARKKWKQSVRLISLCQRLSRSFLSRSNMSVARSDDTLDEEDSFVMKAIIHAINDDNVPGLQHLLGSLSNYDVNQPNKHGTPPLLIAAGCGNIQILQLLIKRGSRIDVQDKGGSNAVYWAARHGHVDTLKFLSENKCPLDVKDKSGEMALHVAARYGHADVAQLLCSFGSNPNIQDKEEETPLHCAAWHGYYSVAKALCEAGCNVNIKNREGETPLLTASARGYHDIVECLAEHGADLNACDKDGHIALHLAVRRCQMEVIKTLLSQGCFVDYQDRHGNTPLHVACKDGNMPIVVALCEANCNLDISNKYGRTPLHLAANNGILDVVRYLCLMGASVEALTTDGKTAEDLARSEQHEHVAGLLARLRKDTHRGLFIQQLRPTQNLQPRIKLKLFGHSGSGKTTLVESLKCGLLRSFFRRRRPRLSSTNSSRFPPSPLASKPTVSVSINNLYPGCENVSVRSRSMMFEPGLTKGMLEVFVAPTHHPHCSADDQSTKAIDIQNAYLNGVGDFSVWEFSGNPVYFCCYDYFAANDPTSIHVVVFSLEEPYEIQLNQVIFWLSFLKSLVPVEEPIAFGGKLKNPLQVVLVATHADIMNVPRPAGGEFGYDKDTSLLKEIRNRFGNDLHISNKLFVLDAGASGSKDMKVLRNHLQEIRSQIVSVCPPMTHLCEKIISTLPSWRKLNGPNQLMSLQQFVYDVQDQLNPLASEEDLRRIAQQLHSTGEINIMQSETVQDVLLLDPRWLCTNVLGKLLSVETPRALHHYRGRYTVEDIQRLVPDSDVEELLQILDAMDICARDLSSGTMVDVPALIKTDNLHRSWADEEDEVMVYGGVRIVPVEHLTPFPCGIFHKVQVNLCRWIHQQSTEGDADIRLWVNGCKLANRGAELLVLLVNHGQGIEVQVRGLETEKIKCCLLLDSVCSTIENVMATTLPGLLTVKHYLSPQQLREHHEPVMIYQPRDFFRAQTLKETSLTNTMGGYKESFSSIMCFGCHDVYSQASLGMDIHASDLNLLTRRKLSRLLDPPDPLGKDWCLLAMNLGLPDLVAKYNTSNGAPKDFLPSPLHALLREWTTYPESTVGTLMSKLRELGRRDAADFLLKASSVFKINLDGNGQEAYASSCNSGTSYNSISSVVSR
Sequence of Epidermal growth factor receptor (Homo sapiens) (P00533 whole entry): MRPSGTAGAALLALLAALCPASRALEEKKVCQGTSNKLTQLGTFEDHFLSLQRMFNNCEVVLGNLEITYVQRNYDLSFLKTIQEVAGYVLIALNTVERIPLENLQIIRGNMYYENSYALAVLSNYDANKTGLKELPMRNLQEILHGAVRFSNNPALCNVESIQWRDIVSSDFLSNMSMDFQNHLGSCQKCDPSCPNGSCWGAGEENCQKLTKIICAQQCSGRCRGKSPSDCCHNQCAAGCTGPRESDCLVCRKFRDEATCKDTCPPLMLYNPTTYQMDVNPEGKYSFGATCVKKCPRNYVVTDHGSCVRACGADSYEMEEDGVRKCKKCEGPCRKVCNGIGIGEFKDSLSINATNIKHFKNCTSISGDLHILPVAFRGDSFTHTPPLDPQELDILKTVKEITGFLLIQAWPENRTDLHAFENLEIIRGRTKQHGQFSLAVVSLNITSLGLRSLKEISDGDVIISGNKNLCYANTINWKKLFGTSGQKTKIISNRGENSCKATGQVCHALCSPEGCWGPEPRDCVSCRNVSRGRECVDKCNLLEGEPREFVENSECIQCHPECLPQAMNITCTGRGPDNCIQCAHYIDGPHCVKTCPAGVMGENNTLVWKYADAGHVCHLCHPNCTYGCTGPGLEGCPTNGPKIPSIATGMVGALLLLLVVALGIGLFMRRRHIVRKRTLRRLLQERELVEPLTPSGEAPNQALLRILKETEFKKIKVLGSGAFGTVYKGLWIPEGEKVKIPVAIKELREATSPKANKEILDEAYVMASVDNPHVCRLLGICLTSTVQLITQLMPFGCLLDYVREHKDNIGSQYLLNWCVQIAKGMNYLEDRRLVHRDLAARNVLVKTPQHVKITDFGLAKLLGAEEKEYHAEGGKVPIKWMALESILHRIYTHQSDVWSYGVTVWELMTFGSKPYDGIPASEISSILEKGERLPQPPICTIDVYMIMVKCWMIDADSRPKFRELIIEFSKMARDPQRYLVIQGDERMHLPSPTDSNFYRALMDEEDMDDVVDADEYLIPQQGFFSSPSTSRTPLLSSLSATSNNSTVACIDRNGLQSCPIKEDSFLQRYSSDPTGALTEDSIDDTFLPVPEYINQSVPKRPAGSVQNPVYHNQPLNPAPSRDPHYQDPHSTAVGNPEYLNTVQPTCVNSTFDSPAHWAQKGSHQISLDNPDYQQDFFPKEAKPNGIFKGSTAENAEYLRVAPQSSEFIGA

| Compound | residual activity [1] [%] | residual activity [2] [%] | residual activity [3] [%] | residual activity [4] [%] | residual activity [5] [%] | residual activity [6] [%] | residual activity [7] [%] | residual activity [8] [%] | residual activity [9] [%] | residual activity [10] [%] | residual activity [11] [%] | residual activity [12] [%] | residual activity [13] [%] | residual activity [14] [%] | residual activity [15] [%] | residual activity [16] [%] | residual activity [17] [%] | residual activity [18] [%] | residual activity [19] [%] | residual activity [20] [%] |
| --- | --- | --- | --- | --- | --- | --- | --- | --- | --- | --- | --- | --- | --- | --- | --- | --- | --- | --- | --- | --- |
| CCC(=O)Nc1ccc2ncnc(Nc3cccc(Br)c3)c2c1 | 93 | 98 | 107 | 79 | 100 | 92 | 82 | 112 | 118 | 95 | 77 | 99 | 82 | 71 | 89 | 105 | 90 | 105 |  |  |
| COc1ccc(CNc2nc(N(CCO)CCO)nc3c2ncn3C(C)C)cc1 | 88 | 102 | 104 | 94 | 80 | 91 | 96 | 104 | 73 | 106 | 85 | 87 | 67 | 95 | 81 | 95 | 117 | 82 | 97 | 116 |
| CCN(CC)CCCCN1c2ccccc2Oc2ccc(Cl)cc21 | 99 | 111 | 109 | 96 | 104 | 115 | 90 | 120 | 136 | 124 | 138 | 105 | 103 | 102 | 124 | 108 | 109 | 113 | 124 | 127 |
